Test [1] has as its target Paired box protein Pax-6 (Homo sapiens) (UniProt P26367). Briefly: ATG_Pax6_CIS: Attagene CIS-FACTORIAL HepG2 Assay for human Paired Box 6 (PAX6) (AID 2282956). As to conditions: HepG2 CIS-FACTORIAL PAX6 reporter transcription, RNA readout; actives raise or lower the signal. A digest of the protocol: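 Read-out is reporter transcript level, measured by RT-PCR with fluorescent primer extension and capillary electrophoresis after 24 h dosing of transfected HepG2 cells. Activity in either direction fitted relative to DMSO control.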

A short description of test [2]: ATG_PXRE_CIS: Attagene CIS-FACTORIAL HepG2 Assay for human Pregnane X Receptor Element (PXRE) (AID 2282957). As to conditions: HepG2 Attagene CIS-FACTORIAL PXRE reporter, mRNA; actives raise or lower the signal. A digest of the protocol: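 Endogenous transcription factor activity in HepG2 was gauged through induction of reporter mRNA driven by a cis-regulating promoter element, sampled 24 h post-treatment. Activity was fitted in both directions against DMSO negative control.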

Test [3] in a line: ATG_RORE_CIS: Attagene CIS-FACTORIAL HepG2 Assay for human RAR-related Orphan Receptor Element (RORE) (AID 2282959). As to conditions: HepG2 Attagene cis-factorial RORE reporter, mRNA; actives raise or lower the signal. The method, boiled down: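 Readout: fluorescent reporter mRNA by RT-PCR plus capillary electrophoresis, 24 h after dosing transfected HepG2 cells. Endogenous transcription factor activity on a cis promoter element is measured. Gain or loss of signal fitted against DMSO.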

A short description of test [4]: ATG_Sox_CIS: Attagene CIS-FACTORIAL HepG2 Assay for human SRY-box transcription factor (SOX) (AID 2282960). As to conditions: HepG2 Attagene cis-factorial SOX reporter, mRNA; actives raise or lower the signal. A digest of the protocol:
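Read-out: fluorescent RT-PCR products of SOX1-linked reporter transcripts resolved by capillary electrophoresis, fitted bidirectionally against DMSO. Transiently transfected HepG2 cells, 24 h after chemical exposure, endogenous transcription factor activity.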

In test [5] the target is Transcription factor Sp1 (Homo sapiens) (UniProt P08047). Briefly: ATG_Sp1_CIS: Attagene CIS-FACTORIAL HepG2 Assay for human Specificity Protein 1 (Sp1) (AID 2282961). As to conditions: HepG2 Sp1 cis-reporter transcription, actives raise or lower the signal. The method, boiled down: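 Read-out: fluorescence of 6-FAM-labeled, HpaI-digested RT-PCR products separated by capillary electrophoresis. HepG2 cells carried transfected cis-element reporter units and were exposed to chemicals for 24 h; gain or loss of signal fitted relative to DMSO.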
Transcription factor Sp1 (Homo sapiens), sequence (P08047 whole entry, looked up): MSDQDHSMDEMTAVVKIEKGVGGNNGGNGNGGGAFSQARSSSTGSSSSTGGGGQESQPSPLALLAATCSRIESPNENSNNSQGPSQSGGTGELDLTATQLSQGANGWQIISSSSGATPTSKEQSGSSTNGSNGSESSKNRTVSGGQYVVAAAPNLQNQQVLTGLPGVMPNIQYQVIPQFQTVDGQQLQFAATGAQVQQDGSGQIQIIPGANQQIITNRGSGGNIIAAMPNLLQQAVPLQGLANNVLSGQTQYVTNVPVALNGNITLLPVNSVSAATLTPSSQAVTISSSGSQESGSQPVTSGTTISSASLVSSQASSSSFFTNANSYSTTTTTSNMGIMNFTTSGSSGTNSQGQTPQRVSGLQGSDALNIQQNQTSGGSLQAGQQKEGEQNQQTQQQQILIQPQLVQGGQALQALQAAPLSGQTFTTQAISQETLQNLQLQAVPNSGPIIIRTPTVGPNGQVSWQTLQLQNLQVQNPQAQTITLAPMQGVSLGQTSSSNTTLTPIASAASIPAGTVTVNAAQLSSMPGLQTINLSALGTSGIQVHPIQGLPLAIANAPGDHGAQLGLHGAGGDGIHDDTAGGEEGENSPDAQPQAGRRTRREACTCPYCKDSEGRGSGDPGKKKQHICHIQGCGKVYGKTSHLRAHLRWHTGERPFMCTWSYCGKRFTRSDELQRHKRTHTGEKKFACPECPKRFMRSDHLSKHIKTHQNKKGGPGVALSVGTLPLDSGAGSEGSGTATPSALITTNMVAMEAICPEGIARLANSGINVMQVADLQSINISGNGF

Test [6] is described as follows: ATG_SREBP_CIS: Attagene CIS-FACTORIAL HepG2 Assay for human Sterol Regulatory Element Binding (SREBP) (AID 2282962). As to conditions: HepG2 Attagene cis-factorial SREBP reporter, mRNA; actives raise or lower the signal. The method, boiled down: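 Endogenous SREBP activity read as cis-element-driven reporter transcript in transiently transfected HepG2, 24 h post-dosing; quantified via RT-PCR plus capillary electrophoresis of fluorescent fragments. Gain or loss of signal fitted relative to DMSO baseline.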

The target in test [7] is Signal transducer and activator of transcription 3 (Homo sapiens) (UniProt P40763). Briefly: ATG_STAT3_CIS: Attagene CIS-FACTORIAL HepG2 Assay for human Signal Transducer and Activator of Transcription 3 (STAT3) (AID 2282963). As to conditions: HepG2, Attagene cis-factorial STAT3 reporter transcription; actives raise or lower the signal. The method, boiled down:
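Cis-factorial format: endogenous transcription factors in HepG2 drive transfected reporter units. After 24 h treatment, reporter RNA was reverse-transcribed, amplified, FAM-labelled and HpaI-digested before CE analysis; activity scored in both directions against DMSO.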

Test [8] is described as follows: ATG_TA_CIS: Attagene CIS-FACTORIAL HepG2 Assay for human TA Basal Promoter (AID 2282964). As to conditions: HepG2 Attagene CIS-factorial TA basal promoter reporter; actives raise or lower the signal. A digest of the protocol: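 Multiplexed mRNA reporter assay, HepG2, 24 h. Reporter cDNA amplified, 6-FAM primer-extended, HpaI-cut, CE-sized; DMSO = negative control and baseline.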

Test [9] is described as follows: ATG_TCF_b_cat_CIS: Attagene CIS-FACTORIAL HepG2 Assay for human T-Cell-Factor with beta-catenin (TCF/b-cat) (AID 2282965). As to conditions: HepG2 TCF/beta-catenin cis-reporter transcription, actives raise or lower the signal. The method, boiled down:
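Endogenous transcription factor activity is captured through cis-promoter reporter constructs transiently introduced into human HepG2 liver cells. Induced reporter mRNA is measured after 24 h and fitted bidirectionally relative to DMSO.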

A short description of test [10]: ATG_TAL_CIS: Attagene CIS-FACTORIAL HepG2 Assay for human TAL Basal Promoter (AID 2282966).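 Also: background control endpoint measuring basal TAL promoter reporter mRNA not a specific factor.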 As to conditions: HepG2 Attagene cis-factorial TAL promoter reporter; actives raise or lower the signal. The method, boiled down:
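Endogenous transcription-factor activity is sensed in HepG2 cells through transfected cis-promoter reporter constructs. After 24 h dosing, reporter transcripts are quantified by RT-PCR and capillary electrophoresis. Gain or loss of signal is fitted relative to DMSO.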

Test [11] can be described thus: ATG_TGFb_CIS: Attagene CIS-FACTORIAL HepG2 Assay for human Transforming Growth Factor (TGF) (AID 2282967). As to conditions: HepG2 Attagene CIS TGFb reporter, mRNA transcription; actives raise or lower the signal. A digest of the protocol: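 Transcript-level reporter readout: HepG2 transfectants, 24 h exposure, RNA to cDNA, reporter-specific PCR, fluorescent primer extension, capillary sizing against ROX standards. Gain- or loss-of-signal relative to DMSO.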

The target of test [12] is X-box-binding protein 1 (Homo sapiens) (UniProt P17861). Nature of the test: ATG_Xbp1_CIS: Attagene CIS-FACTORIAL HepG2 Assay for human X-box Binding Protein 1 (XBP1) (AID 2282972). As to conditions: HepG2 XBP1 cis-element reporter, Attagene multiplex; actives raise or lower the signal. The method, boiled down:
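Reporter transcripts were quantified by RT-PCR with fluorescent primer extension and capillary electrophoresis after 24 h chemical exposure. Cells: transiently transfected HepG2 carrying cis-regulated reporter constructs; data fitted bidirectionally relative to DMSO.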

The nature of test [13]: ATG_VDRE_CIS: Attagene CIS-FACTORIAL HepG2 Assay for human Vitamin D Receptor Element (VDRE) (AID 2282968). As to conditions: HepG2 VDRE cis-reporter transcription, actives raise or lower the signal. The method, boiled down:
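Measures endogenous factor activity through cis-element-driven reporter transcripts in transiently transfected HepG2. Cells are treated 24 h; reporter mRNA is quantified by RT-PCR and capillary electrophoresis; fitting is bidirectional.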

Test [14] has as its target Estrogen receptor (Homo sapiens) (UniProt P03372). Briefly: ATG_ERa_TRANS: Attagene TRANS-FACTORIAL HepG2 Assay for human Estrogen Receptor alpha (ERa) (AID 2282970; active = hit-call score of the fitted dose curve at least 0.9, where 1 is the maximum). As to conditions: HepG2 Attagene TRANS ERa GAL4 reporter, mRNA. A digest of the protocol: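 Transfected HepG2 cells carrying GAL4-UAS-driven reporter units were dosed for 24 hours. Total RNA was reverse-transcribed, reporter sequences PCR-amplified, FAM-labelled, HpaI-digested and resolved by capillary electrophoresis. Increases over DMSO control defined activity.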

For test [15], the target named is Steroid hormone receptor ERR1 (Homo sapiens) (UniProt P11474). Nature of the test: ATG_ERRa_TRANS: Attagene TRANS-FACTORIAL HepG2 Assay for human Estrogen-Related Receptor alpha (ERRa) (AID 2282971; active = hit-call score of the fitted dose curve at least 0.9, where 1 is the maximum). As to conditions: HepG2 Attagene TRANS reporter, ERRa transactivation. The method, boiled down:
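HepG2 cells were transiently transfected with multiple GAL4-UAS reporter units, then dosed with compound for 24 h. Total RNA was reverse-transcribed, reporter cDNA PCR-amplified and fluorescently labelled, and fragments resolved by capillary electrophoresis; induction was compared with DMSO.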

For test [16], the target named is Estrogen-related receptor gamma (Homo sapiens) (UniProt P62508). Nature of the test: ATG_ERRg_TRANS: Attagene TRANS-FACTORIAL HepG2 Assay for human Estrogen-Related Receptor gamma (ERRg) (AID 2282977; active = hit-call score of the fitted dose curve at least 0.9, where 1 is the maximum;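 also: hits increase reporter signal over DMSO so potencies reflect activators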). As to conditions: HepG2 Attagene TRANS reporter, ERRg transactivation. A digest of the protocol: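 Exogenous NR-Gal4 chimera activity was assessed in HepG2 cells bearing transfected GAL4-UAS reporters. After 24 h dosing, total RNA underwent RT-PCR, fluorescent primer extension and HpaI digestion before capillary electrophoresis, with gain of signal scored against DMSO.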
Estrogen-related receptor gamma (Homo sapiens), sequence (P62508 whole entry, looked up, the tested form may be a part): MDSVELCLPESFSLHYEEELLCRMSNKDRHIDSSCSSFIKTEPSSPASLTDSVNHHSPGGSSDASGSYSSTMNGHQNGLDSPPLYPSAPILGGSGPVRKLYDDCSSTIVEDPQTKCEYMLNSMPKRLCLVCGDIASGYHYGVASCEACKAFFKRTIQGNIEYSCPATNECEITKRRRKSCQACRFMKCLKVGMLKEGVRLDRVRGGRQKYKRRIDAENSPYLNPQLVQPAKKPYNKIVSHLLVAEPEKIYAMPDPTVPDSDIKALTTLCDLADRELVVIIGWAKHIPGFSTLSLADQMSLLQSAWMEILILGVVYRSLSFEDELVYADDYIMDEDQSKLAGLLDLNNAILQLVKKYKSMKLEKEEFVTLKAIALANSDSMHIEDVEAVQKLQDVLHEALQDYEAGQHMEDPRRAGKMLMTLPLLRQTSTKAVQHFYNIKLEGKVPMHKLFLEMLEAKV

The target in test [17] is Nuclear receptor subfamily 1 group I member 3 (Homo sapiens) (UniProt Q14994). Nature of the test: ATG_CAR_TRANS: Attagene TRANS-FACTORIAL HepG2 Assay for human Constitutive Androstane Receptor (CAR) (AID 2282969; active = hit-call score of the fitted dose curve at least 0.9, where 1 is the maximum;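 also: activators raise reporter mRNA above DMSO so AC50 marks induction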). As to conditions: HepG2 Attagene TRANS-FACTORIAL CAR reporter. The method, boiled down:
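Signal is reporter mRNA induction relative to DMSO, measured 24 h after dosing by RT-PCR with fluorescent primer extension and capillary electrophoresis. Human HepG2 liver cells carried transiently transfected chimeric NR-Gal4/GAL4-UAS reporter constructs.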

Test [18] in a line: ATG_M_19_TRANS: Attagene TRANS-FACTORIAL HepG2 Assay for M19 Transcription Factor (Internal Marker) (AID 2282974; active = hit-call score of the fitted dose curve at least 0.9, where 1 is the maximum). As to conditions: HepG2 Attagene TRANS-FACTORIAL M19 internal marker reporter. A digest of the protocol:
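24 h chemical exposure of transiently transfected HepG2 (MRTU library). RNA → oligo(dT) RT → PCR → 6-FAM labelling → HpaI cut → CE fluorescence. Positive-direction fit vs DMSO baseline; background internal-marker readout.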

Results on seven compounds are retold here after PubChem BioAssay (EPA / NIEHS).

Records with an inconclusive call do not appear. Activity calls are given as the source filed them. The calls were made as follows, unless noted: active = hit-call score of the fitted dose curve at least 0.9, where 1 is the maximum; inactive = score below 0.9.

Signal transducer and activator of transcription 3 (Homo sapiens), sequence (P40763 whole entry, looked up): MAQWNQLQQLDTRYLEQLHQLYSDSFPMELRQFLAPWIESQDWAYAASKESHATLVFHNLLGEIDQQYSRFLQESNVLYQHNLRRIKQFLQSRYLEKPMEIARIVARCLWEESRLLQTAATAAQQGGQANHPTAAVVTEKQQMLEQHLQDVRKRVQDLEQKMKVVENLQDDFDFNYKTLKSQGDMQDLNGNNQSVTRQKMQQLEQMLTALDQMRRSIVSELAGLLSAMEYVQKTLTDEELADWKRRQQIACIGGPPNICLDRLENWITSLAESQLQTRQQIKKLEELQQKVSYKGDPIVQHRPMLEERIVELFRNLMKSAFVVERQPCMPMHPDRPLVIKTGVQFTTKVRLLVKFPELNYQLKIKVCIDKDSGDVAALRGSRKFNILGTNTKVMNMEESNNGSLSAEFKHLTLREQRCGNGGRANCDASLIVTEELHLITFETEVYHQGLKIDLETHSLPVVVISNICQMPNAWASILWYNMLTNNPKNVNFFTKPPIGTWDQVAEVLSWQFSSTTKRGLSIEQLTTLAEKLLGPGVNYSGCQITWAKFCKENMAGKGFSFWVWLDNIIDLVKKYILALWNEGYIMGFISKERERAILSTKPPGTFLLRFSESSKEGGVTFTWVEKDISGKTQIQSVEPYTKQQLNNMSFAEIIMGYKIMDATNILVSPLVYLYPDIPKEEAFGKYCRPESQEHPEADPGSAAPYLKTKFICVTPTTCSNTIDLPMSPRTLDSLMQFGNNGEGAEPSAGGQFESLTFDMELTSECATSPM
Paired box protein Pax-6 (Homo sapiens), sequence (P26367 whole entry, looked up): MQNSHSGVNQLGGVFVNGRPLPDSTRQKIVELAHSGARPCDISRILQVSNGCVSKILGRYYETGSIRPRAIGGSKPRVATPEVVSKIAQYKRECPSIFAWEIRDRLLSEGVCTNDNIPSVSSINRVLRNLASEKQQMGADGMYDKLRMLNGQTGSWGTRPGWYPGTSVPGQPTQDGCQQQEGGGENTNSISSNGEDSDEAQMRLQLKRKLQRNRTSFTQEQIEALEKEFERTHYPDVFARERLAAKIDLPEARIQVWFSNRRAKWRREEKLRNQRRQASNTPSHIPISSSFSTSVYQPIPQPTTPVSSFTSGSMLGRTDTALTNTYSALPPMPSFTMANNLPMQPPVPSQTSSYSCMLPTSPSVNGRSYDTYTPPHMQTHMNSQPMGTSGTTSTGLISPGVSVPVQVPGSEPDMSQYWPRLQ
X-box-binding protein 1 (Homo sapiens), sequence (P17861 whole entry, looked up): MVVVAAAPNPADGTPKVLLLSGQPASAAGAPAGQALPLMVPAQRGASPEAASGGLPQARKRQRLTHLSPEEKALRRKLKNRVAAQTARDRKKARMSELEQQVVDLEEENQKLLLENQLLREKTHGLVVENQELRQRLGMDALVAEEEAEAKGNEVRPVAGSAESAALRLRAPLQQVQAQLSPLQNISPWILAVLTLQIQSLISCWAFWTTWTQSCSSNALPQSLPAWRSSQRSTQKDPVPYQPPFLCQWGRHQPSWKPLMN
Estrogen receptor (Homo sapiens), sequence (P03372 whole entry, looked up, the tested form may be a part): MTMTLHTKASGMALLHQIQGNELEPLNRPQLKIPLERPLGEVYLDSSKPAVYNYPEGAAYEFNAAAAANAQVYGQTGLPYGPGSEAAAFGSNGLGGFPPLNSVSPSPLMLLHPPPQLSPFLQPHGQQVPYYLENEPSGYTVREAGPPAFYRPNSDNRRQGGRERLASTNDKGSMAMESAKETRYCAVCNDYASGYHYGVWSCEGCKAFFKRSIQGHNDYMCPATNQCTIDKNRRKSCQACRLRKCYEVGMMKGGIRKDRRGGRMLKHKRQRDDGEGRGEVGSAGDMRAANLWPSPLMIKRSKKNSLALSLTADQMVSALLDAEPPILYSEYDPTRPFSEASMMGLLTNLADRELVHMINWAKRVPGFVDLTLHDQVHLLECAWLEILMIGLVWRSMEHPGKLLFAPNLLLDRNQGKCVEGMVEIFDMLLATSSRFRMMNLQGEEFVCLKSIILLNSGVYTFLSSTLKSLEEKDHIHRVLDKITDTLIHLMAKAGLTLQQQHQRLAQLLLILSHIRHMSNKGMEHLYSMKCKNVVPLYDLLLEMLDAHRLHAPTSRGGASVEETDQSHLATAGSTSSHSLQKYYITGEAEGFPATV
Nuclear receptor subfamily 1 group I member 3 (Homo sapiens), sequence (Q14994 whole entry, looked up, the tested form may be a part): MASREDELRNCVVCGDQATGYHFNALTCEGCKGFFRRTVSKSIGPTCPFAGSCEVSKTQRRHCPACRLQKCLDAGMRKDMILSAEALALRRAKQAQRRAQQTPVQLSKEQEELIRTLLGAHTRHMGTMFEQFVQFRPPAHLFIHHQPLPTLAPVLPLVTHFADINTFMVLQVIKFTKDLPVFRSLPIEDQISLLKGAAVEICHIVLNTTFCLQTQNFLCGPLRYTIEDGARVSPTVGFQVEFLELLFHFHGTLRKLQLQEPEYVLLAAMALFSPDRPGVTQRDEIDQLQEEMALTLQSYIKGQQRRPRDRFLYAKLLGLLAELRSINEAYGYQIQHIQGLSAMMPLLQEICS
Steroid hormone receptor ERR1 (Homo sapiens), sequence (P11474 whole entry, looked up, the tested form may be a part): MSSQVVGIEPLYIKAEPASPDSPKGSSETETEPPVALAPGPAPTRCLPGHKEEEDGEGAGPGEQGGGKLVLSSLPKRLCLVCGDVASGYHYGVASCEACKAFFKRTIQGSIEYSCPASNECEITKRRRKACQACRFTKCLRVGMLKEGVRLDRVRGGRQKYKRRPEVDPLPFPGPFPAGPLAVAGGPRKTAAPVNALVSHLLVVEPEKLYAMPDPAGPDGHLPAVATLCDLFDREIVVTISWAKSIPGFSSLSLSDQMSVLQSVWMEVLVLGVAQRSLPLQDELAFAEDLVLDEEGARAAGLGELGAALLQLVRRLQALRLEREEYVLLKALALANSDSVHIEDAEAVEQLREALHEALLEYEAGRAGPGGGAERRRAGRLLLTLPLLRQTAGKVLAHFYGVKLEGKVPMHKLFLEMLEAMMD

On to `CCCCCCCCCCCCOCCO`, for which the compound was classed as inactive in test [1], in test [2], in test [3], in test [4], in test [7] and in test [8]. For the same compound, the call in test [9], in [10] and in test [11] was inactive. Also, the figures for the concentration at half-maximal activity (AC50) in test [5], in [6] and in test [12] were 49.9 µM (active), 49.1 µM (active) and 55.5 µM (active), respectively.

In the case of `c1ccc(CCCc2ccccn2)cc1`, the outcome in [1], in test [3], in [4], in test [5], in test [7] and in test [8] was inactive. The compound was called inactive in test [9], in [10], in test [14], in test [15], in test [12] and in test [16]. Also, the AC50 (in general, the concentration giving half of the maximal activity seen) in test [2] was 100 µM (active); in test [11] it was 148 µM (active); in test [13] it was 42.9 µM (active).

With `CC(C)c1ccc(C(C)C)cc1`, the compound was called inactive in test [1], in test [2], in [3], in test [4], in [5] and in test [7]. Further, the outcome in [8], in [9], in [10], in test [17], in [14] and in test [12] was inactive. Moreover, the call in test [18] was inactive. Also, the AC50 in test [6] was 152 µM (active).

For `COc1c(Cl)c(Cl)c(Cl)c(Cl)c1Cl`, the compound was called inactive in test [1], in [3], in test [4], in test [5], in test [6] and in test [7]. Moreover, the result in test [8], in test [9], in test [10], in [11], in test [17] and in test [12] was inactive. In addition, the AC50 in [2] was 26.2 µM (active).

On to `C=CC(=O)OCCOCCOCC`, for which the results for the AC50 in test [1], in test [2] and in test [12] were 68.4 µM (active), 27 µM (active) and 135 µM (active), respectively. Moreover, the call in test [3], in [4], in test [5], in [6], in [7] and in test [8] was inactive. The outcome in test [9], in test [10] and in test [16] was inactive.

Regarding `CC(C)[C@H]1CC[C@@H](C)CC1=O`, the compound was classed as inactive in test [1], in test [3], in [4], in [5], in test [6] and in test [7]. Besides, the compound was called inactive in test [8], in test [9], in [10], in test [11], in test [12] and in [18]. In addition, the AC50 in [2] is 61.9 µM (active).

For `O=C(O)CCCCCCCCCCC(=O)O`, the compound was called inactive in test [1], in test [2], in test [3], in test [4], in test [5] and in [6]. For the same compound, the outcome in [7], in test [9], in [10], in test [11], in test [14] and in test [12] was inactive.
